Screening results deposited in PubChem by SRMLSC.
MRP-1 activ: activates MRP-1; H69AR cells + doxorubicin, viability rescue, CellTiter-Glo; viability increase, % at 10 µM; 0.61% of 140,000 active; AID 799;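 active = viability gain under doxorubicin at or above a set limit, the compound median plus 3 SD, cut at about 4.7% in these data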;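 also: MRP-1 overexpressing cells given doxorubicin 25 µM after compound pretreatment; 18-22 h compound pretreatment then 72 h with doxorubicin before readout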
MRP reversal: compounds reversing MRP-mediated drug resistance | H69AR cells + 2 uM doxorubicin, CellTiter-Glo, 72 h | 0.04% of 85,000 active | differential viability (reversal), % at 10 µM;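 active = viability drop by adding the cancer drug above about 55%, with treated viability meeting a 40% cutoff, limit read from the data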;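 also: larger differential means the compound sensitizes cells more to doxorubicin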
Hits are given with their value. Most compounds without a hit are left out; they make up all but 0.65% or so of the library.

CCOC(=O)c1cc(NC(=O)Nc2ccccc2OC)c(C)nc1C was read as MRP-1 activ inactive and MRP reversal inactive.
For CCC1(C)Cc2c(sc3nnn(Cc4ccccc4Cl)c(=O)c23)CO1 (stereo not given) the results were MRP-1 activ 8.0.
Screening CCC(C)(C(=O)NC1CCCC1)N(C(=O)c1ccccn1)c1ccc(C)cc1 (stereo not given) returned MRP-1 activ inactive and MRP reversal inactive.
CN(c1ccccc1)S(=O)(=O)c1cccc(NC(=O)CSc2nncs2)c1 was read as MRP-1 activ inactive.
`CCCOc1ccc(CSC2=NCCN2)cc1[N+](=O)[O-]` gave MRP-1 activ inactive.
For COc1ccc(Cl)cc1NC(=O)COC(=O)c1cc(NS(=O)(=O)c2cccs2)ccc1O the results were MRP-1 activ inactive.
CCOC(=O)/C(=N\Nc1ccccc1Cl)N1CCN(C)CC1 was read as MRP-1 activ inactive.
`O=C(COC(=O)c1ccccc1NC(=O)C1CC1)c1ccc2c(c1)OCCO2` gave MRP-1 activ inactive.
`COc1cc(/C=N/NC(=O)/C(=C\c2ccc([N+](=O)[O-])cc2)NC(=O)c2ccccc2)cc(OC)c1O` gave MRP-1 activ inactive and MRP reversal inactive.
Screening Cc1cccc(C(=O)NNC(=O)CN2C(=O)c3ccccc3C2=O)c1 returned MRP-1 activ 4.8.
`Cc1ccc(NC(=O)CCC(=O)N/N=C/c2cccs2)cc1C` gave MRP-1 activ 7.2.
Screening CC(C)CNC(=O)c1ccccc1SCC(=O)NC12CC3CC(CC(C3)C1)C2 returned MRP-1 activ inactive.
For Cc1nnc(SCc2cc(=O)[nH]c(Nc3nc(C)c4ccccc4n3)n2)s1 the results were MRP reversal inactive.
CCc1ccc(/C=C2\SC(=S)N(CCCC(=O)Nc3nccs3)C2=O)cc1 was read as MRP-1 activ inactive.
CCC1CCCCN1C(=S)NC1CCCCC1 (stereo not given) was read as MRP-1 activ inactive.
For O=C(Nc1nc(-c2ccccc2)cs1)C1c2ccccc2Oc2ccccc21 the results were MRP-1 activ inactive.
`NC(=O)NCc1ccc(Cl)cc1` gave MRP-1 activ inactive.
`N#Cc1c(-c2ccccc2Cl)cc(-c2ccccc2)nc1Br` gave MRP-1 activ inactive.
For O=c1nc2n(c3sc4c(c13)CCC4)Cc1ccccc1-2 the results were MRP reversal inactive.
`CCC1(C)Cc2c(sc3nnn(CC(=O)Nc4ccccc4)c(=O)c23)CO1` (stereo not given) gave MRP-1 activ 5.0.
Cc1nn(Cc2ccccc2)c(C)c1NC(=O)c1cc(-c2cccs2)on1 was read as MRP-1 activ 4.8 and MRP reversal inactive.
Cc1ccc(C#CC[N+]2(CC#Cc3ccc(C)cc3)CCCCC2)cc1 was read as MRP-1 activ inactive.
For C=CCSC1=NC(=O)/C(=C/c2cccs2)S1 the results were MRP-1 activ 8.8.
Screening CCc1nnc(NC(=O)c2ccc(COc3ccc(C)cc3)o2)s1 returned MRP-1 activ 6.2 and MRP reversal inactive.
Screening Cc1ccc2nc(SCCCCOc3ccccc3)[nH]c2c1 returned MRP-1 activ inactive.
CCOc1ccccc1Nc1nc(N)nc(CN(C)C2CCCCC2)n1 was read as MRP-1 activ inactive and MRP reversal 79.7.
Screening CCOC(=O)c1ccc2[nH]c(C)c(CCC(C)=O)c(=O)c2c1 returned MRP-1 activ inactive and MRP reversal inactive.
For CC(C)(C)c1cc(Br)ccc1OCC(=O)Nc1ncn[nH]1 the results were MRP-1 activ 6.2 and MRP reversal inactive.
CCCn1c(SCC(=O)N2CCCc3ccccc32)nnc1-c1ccccn1 was read as MRP-1 activ inactive and MRP reversal inactive.
`COc1cccc(C2CC(c3ccccc3Cl)n3ncnc3N2)c1` (stereo not given) gave MRP-1 activ inactive and MRP reversal inactive.
`CNC(=S)Nc1ccc(C23CC4CC(CC(C4)C2)C3)cc1` gave MRP-1 activ 5.2.
CCCOc1ccc(/C=C/C(=O)Nc2ccc([N+](=O)[O-])cc2)cc1 was read as MRP-1 activ inactive.
Screening CCOC(=O)c1sc(-c2ccc(F)cc2)cc1NC(=O)Nc1ccccc1OC returned MRP-1 activ 9.0.
Screening CC(/C=C1\SC(=O)N(CC(=O)Nc2cccc(O)c2)C1=O)=C\c1ccccc1 returned MRP-1 activ inactive.
`NC1=NC(=O)/C(=C/c2cccs2)S1` gave MRP-1 activ inactive.
Screening N#Cc1nc(COc2ccc(Cl)cc2Cl)oc1N1CCN(c2ccccc2)CC1 returned MRP-1 activ inactive and MRP reversal inactive.
O=C(Nc1c(-c2ccccc2)nc2sccn12)c1ccccc1 was read as MRP-1 activ inactive and MRP reversal inactive.
Screening O=C1Nc2ccccc2CCC1Sc1nnc(-c2ccc(Cl)cc2)s1 (stereo not given) returned MRP-1 activ 6.6 and MRP reversal inactive.
O=C(Nc1ccccn1)c1cc2ccccc2o1 was read as MRP-1 activ inactive and MRP reversal inactive.
